Measured values as given in PubChem BioAssay AID2778 (National Center for Advancing Translational Sciences (NCATS), 2010).
Records with an inconclusive call do not appear. Where a call stands in place of a potency, no number is given. Calls of active or inactive are those of the source. Calls come from the whole dose curve; as a rule, active = well fitted inhibition curve with a large enough effect; inconclusive = small, poorly fitted or top-dose-only effect, or effect the other way; inactive = flat fitted curve, though single readings scatter.

Target: Menin (Homo sapiens) (UniProt O00255)
Sequence (O00255 whole entry, looked up): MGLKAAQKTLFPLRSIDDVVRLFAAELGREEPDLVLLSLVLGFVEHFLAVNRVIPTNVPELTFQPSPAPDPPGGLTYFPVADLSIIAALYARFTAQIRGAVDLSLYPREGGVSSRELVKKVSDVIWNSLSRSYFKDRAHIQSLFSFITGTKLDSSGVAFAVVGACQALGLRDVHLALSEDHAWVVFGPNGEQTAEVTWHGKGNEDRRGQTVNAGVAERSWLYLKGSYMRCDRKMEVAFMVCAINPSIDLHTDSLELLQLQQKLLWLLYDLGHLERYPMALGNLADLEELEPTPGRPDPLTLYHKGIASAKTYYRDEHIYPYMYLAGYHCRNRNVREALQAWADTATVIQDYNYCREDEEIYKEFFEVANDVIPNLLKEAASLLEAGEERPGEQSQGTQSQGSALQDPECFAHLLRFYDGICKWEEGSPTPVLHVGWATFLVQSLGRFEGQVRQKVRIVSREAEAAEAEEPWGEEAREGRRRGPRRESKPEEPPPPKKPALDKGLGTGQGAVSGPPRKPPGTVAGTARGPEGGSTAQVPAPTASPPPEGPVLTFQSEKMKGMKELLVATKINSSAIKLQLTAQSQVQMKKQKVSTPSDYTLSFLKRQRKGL
Experiment: Confirmation of Inhibitors Targeting the Menin-MLL Interaction in MLL Related Leukemias: Confirmation in an HTRF (commercial TR-FRET) Assay using His-tagged menin and biotin-labeled MLL peptide
Details: His-menin / biotin-MLL peptide binding; series mostly up to 126 µM
Source text: qHTS Assay for Inhibitors Targeting the Menin-MLL Interaction in MLL Related Leukemias
NIH Chemical Genomics Center [NCGC]
NIH Molecular Libraries Probe Centers Network [MLPCN]
Assay Submitter (PI): Jolanta Grembecka, Tomasz Cierpicki, University of Virginia
Translocations of the MLL (Mixed Lineage Leukemia) gene are frequently found in human leukemias affecting both children and adults. Fusion of MLL to one of more than 60 genes results in generation of oncogenic proteins upregulating Hox genes, which are vital to blood cell development. Patients harboring fusion of the MLL gene suffer from aggressive leukemias and respond poorly to available therapies. All of the oncogenic fusion proteins have a preserved N-terminal fragment of MLL that has been identified to interact with menin. It has been recently discovered that association with menin is critical to the leukemogenic activity of the MLL fusion oncoproteins. Selective targeting of the menin-MLL interaction could provide an attractive therapeutic approach to develop novel drugs for MLL-related leukemias. Small molecules blocking the menin-MLL interaction should reverse the oncogenic potential of MLL fusion proteins.
We have developed and optimized a fluorescence polarization-based assay for the identification of Menin-MLL inhibitors. The assay was run employing two different MLL-derived peptides. The present assay uses a 12 amino acid peptide labeled with fluorescein at its N-terminus. This peptide consists of the menin high affinity binding motif from MLL and is potently bound by menin. Another peptide with a mutated sequence, labeled with Texas Red, was used in parallel as a less stringent screen for inhibitors.
The present assay uses an alternate technology to confirm hits from the primary screen - homogeneous time resolved fluorescence (HTRF).
The Menin protein, the MLL-wild type (w.t.) derived peptide (N-terminal 12 amino acids), the MLL-derived peptide labeled with Texas Red and the MLL-w.t. peptide labeled with Fluorescein were kindly supplied by laboratory of Dr. Jolanta Grembecka, University of Virginia. All protein and peptide solutions were stored in single use aliquots at -80C. The Eu3+ Cyrptate-conjugated mouse monoclonal antibody anti-6 Histidine (Eu3+-AB) and the Streptavidin-XL665 conjugate (XL665) were purchased from Cisbio International (Bedford, MA). All antibody and XL665 conjugate solution stocks were stored in single use aliquots at -20C. The Buffer components for all assays were purchased from Sigma-Aldrich (St. Louis, MO) and Invitrogen (Carlsbad, CA).
1. HTRF reaction buffer: 50 mM Tris-HCl pH 7.5, 50 mM NaCl, 1mM DTT.
Before use, 0.05% BSA is added.
2. His6-Menin protein, MLL-w.t. labeled with biotin.
Stored in singe use aliquots at -80C.
3. MLL-w.t. unlabeled peptide as positive control: 10 uM final in HTRF buffer.
1. Prepare His6-Menin at 200 nM, MLL-w.t.-biotin at 80 nM in HTRF buffer.
2. Prepare His6-Menin at 200 nM, MLL-w.t.-biotin at 80 nM and 10 uM MLL-w.t. unlabeled mixture in HTRF buffer.
3. Dispense 10 ul per well of reagent in step 1 in columns 2, 4-24 in a black 384 well plate, dispense 10 ul per well of reagents from steps 2 in column 1. Incubate plate at ambient for 15 minutes.
4. Transfer 1 uL per well of compound to plate and incubate at ambient for 1 hr.
5. Dispense 10uL of the donor (6His-Cryptate, 3.5 nM final conc.) and acceptor (SA_XL, 10nM final conc.) complex in the HTRF buffer with 0.01% BSA. Incubate for 1h.
Potency is the fitted concentration of half-maximal effect.

SMILES	Potency
O=C1NC(=O)C(=Cc2ccc3ccccc3c2)C(=O)N1	inactive
CCOC(=O)Cc1csc(NC(=O)c2c(O)c3ccccc3n(CCC(C)C)c2=O)n1	inactive
O=C(O)CN1C(=O)CN=C(c2ccccn2)c2cc(Cl)ccc21	inactive
Cc1cc(C(=O)NP(=O)(N2CCOCC2)N2CCOCC2)c(C)n1C1CC1	inactive
OC12C3C4CC5C6C4C1C6C(C53)N2CCc1cccc(F)c1 (stereo unspecified)	inactive
c1cc2cc(c1)C[n+]1ccc(c3ccccc31)NCc1ccc(cc1)CNc1cc[n+](c3ccccc13)C2	282 µM (active)
O=C(Nc1ccc2ccccc2c1)c1nn(C23CC4CC(CC(C4)C2)C3)cc1Br	inactive
O=c1oc2ccccc2c(O)c1C(c1ccccn1)c1c(O)c2ccccc2oc1=O	inactive
COc1cc(/C=N/n2cnnc2)ccc1OC(=O)N(C)C	inactive
CC[C@]12C=CCN3CC[C@@]4(c5ccc(OC)cc5N(C)[C@H]4[C@@](O)(C(=O)OC)[C@@H]1OC(C)=O)C32 (stereo partly specified)	inactive
CCOP(=O)(OCC)C(NC(=O)c1ccccc1C)C(Cl)(Cl)Cl (stereo unspecified)	inactive
COc1cc(-c2ccc(-[n+]3nc(-c4ccccc4)nn3-c3ccc([N+](=O)[O-])cc3)c(OC)c2)ccc1-[n+]1nc(-c2ccccc2)nn1-c1ccc([N+](=O)[O-])cc1	56.2 µM (active)
C[N+](C)(C)CC#CCN1CCCC1=O	inactive
C[C@@H]1CC[C@@]2(NC1)O[C@H]1C[C@H]3[C@@H]4CC=C5C[C@@H](O)CC[C@]5(C)[C@H]4CC[C@]3(C)[C@H]1[C@@H]2C	inactive
COc1ccc(C(O)P(=O)(Oc2ccccc2)Oc2ccccc2)cc1 (stereo unspecified)	inactive
CCCCn1c(=O)c(C(=O)Nc2ccsc2C(=O)OC)c(O)c2ccccc21	inactive
